{"source": "PubChem BioAssay", "note": "Calls of active or inactive are those of the source.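 Rule for the calls: active = inhibition at or above 50% relative to wild type and mutant plate controls; inactive = inhibition below 50%.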", "data": [{"assay": "inhibitors of Chlamydomonas gravitaxis, primary screen, whole organism, Chlamydomonas reinhardtii, WT vs cilia-less mutant, absorbance, 96-well (AID 463189);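 note: 0% = wild type cc124 cells in DMSO and 100% = ciliumless bld1 mutant cells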", "details": "OD600 absorbance, 2 days, at 10 µM, active compounds read high", "values": [{"smiles": "O=C(O)c1cc(=O)c2c(Cl)cc(Cl)cc2[nH]1", "inhibition": "2.38% (inactive)"}, {"smiles": "N#CC(Cc1ccc(O)c(O)c1)C(=O)N1CCc2ccccc21", "note": "(stereo not given)", "inhibition": "0.886% (inactive)"}, {"smiles": "CN(C)C(=O)C(CCN1CCC(O)(c2ccc(Cl)cc2)CC1)(c1ccccc1)c1ccccc1", "inhibition": "-2.62% (inactive)"}, {"smiles": "COc1cc(CC(=O)O)ccc1O", "inhibition": "-2.57% (inactive)"}, {"smiles": "NC(=O)c1ccccc1", "inhibition": "-2.55% (inactive)"}, {"smiles": "CC(=O)O[C@]1(C(C)=O)CC[C@H]2[C@@H]3C=C(Cl)C4=CC(=O)[C@@H]5C[C@@H]5[C@]4(C)[C@H]3CC[C@@]21C", "inhibition": "6.43% (inactive)"}, {"smiles": "Cc1nc2n(c(=O)c1CCN1CCC(c3noc4cc(F)ccc34)CC1)CCCC2", "inhibition": "2.59% (inactive)"}, {"smiles": "CCCN1C[C@H](CSC)C[C@@H]2c3cccc4[nH]cc(c34)C[C@H]21", "inhibition": "5.65% (inactive)"}, {"smiles": "Nc1cc(Cl)c(NC2=NCCN2)c(Cl)c1", "inhibition": "-3.5% (inactive)"}, {"smiles": "CC(=O)/C(C)=N/O", "inhibition": "1.74% (inactive)"}, {"smiles": "CC(C)COCC(CN(Cc1ccccc1)c1ccccc1)N1CCCC1", "note": "(stereo not given)", "inhibition": "-3.6% (inactive)"}, {"smiles": "O=C(O)CCCC[C@@H]1CCSS1", "inhibition": "4.4% (inactive)"}, {"smiles": "COc1ccc2c(c1)c(CC(=O)O)c(C)n2Cc1ccc(F)cc1", "inhibition": "4.4% (inactive)"}, {"smiles": "CCN(CC)CCOC(=O)c1cc(Cl)c(N)cc1OC", "inhibition": "2.34% (inactive)"}, {"smiles": "Cn1ccc2cc3c(cc21)CCN3C(=O)Nc1cccnc1", "inhibition": "9.75% (inactive)"}, {"smiles": "CCN(CC)C(=S)SSC(=S)N(CC)CC", "inhibition": "12.2% (inactive)"}, {"smiles": "C=CCn1c(=O)c2c(nc(-c3ccc(S(=O)(=O)O)cc3)n2C)n(C)c1=O", "inhibition": "4.78% (inactive)"}, {"smiles": "COc1cc(C(=O)OCCCN2CCCN(CCCOC(=O)c3cc(OC)c(OC)c(OC)c3)CC2)cc(OC)c1OC", "inhibition": "9.83% (inactive)"}, {"smiles": "CC(C)C1C2CCC(C2)C1N", "note": "(stereo not given)", "inhibition": "3.56% (inactive)"}, {"smiles": "NCCCC(=O)O", "inhibition": "-6.87% (inactive)"}, {"smiles": "CCNC(=O)C1OC(n2cnc3c(NCc4ccccc4)ncnc32)C(O)C1O", "note": "(stereo not given)", "inhibition": "-0.03% (inactive)"}, {"smiles": "O=C(c1ccc(OCCN2CCCCC2)cc1)c1c(-c2ccc(O)cc2)sc2cc(O)ccc12", "inhibition": "4.7% (inactive)"}, {"smiles": "CCCn1c(=O)c2c(ncn2C)n(CCC)c1=O", "inhibition": "6.81% (inactive)"}, {"smiles": "CC(=O)NNC(=O)N1Cc2ccccc2Oc2ccc(Cl)cc21", "inhibition": "3.76% (inactive)"}, {"smiles": "COC(=O)c1c(-c2cc(OC)c(OC)c(OC)c2)c2ccc(OCc3ccccn3)cc2c(=O)n1-c1ccc(N)cc1", "inhibition": "2.92% (inactive)"}, {"smiles": "NC(N)=NC(=O)c1nc(Cl)c(N2CCCCCC2)nc1N", "inhibition": "-1.07% (inactive)"}, {"smiles": "Nn1nnc2ccccc21", "inhibition": "1.8% (inactive)"}, {"smiles": "COC(=O)[C@H](NC(=O)c1cc(-c2ccccc2)nc2ccccc12)c1ccccc1", "inhibition": "1.92% (inactive)"}, {"smiles": "C=C1C(=O)O[C@@H]2[C@H]3O[C@]3(C)CCC=C(C)CC[C@@H]12", "inhibition": "4.91% (inactive)"}, {"smiles": "CCn1cc(C(=O)O)c(=O)c2cc3c(cc21)OCO3", "inhibition": "1.71% (inactive)"}, {"smiles": "CC(/C=C/c1cccc(Oc2ccc(F)cc2)c1)N(O)C(N)=O", "note": "(stereo not given)", "inhibition": "4.78% (inactive)"}, {"smiles": "O=C(O)[C@H]1NCCC[C@H]1C(=O)O", "inhibition": "-0.478% (inactive)"}, {"smiles": "O=C(O)C1CN(CCCP(=O)(O)O)CCN1", "note": "(stereo not given)", "inhibition": "-0.924% (inactive)"}, {"smiles": "Nc1c2c(nc3ccccc13)CCCC2", "inhibition": "-5.5% (inactive)"}, {"smiles": "NC1CCN(O)C1=O", "note": "(stereo not given)", "inhibition": "2.51% (inactive)"}, {"smiles": "O=c1cc(O)cc(/C=C/c2ccc(O)c(O)c2)o1", "inhibition": "-6.22% (inactive)"}, {"smiles": "COc1ccc(CCN(C)CCc2ccc(OC)c(OC)c2)cc1OC", "inhibition": "11.9% (inactive)"}, {"smiles": "Cc1ccc([N+](=O)[O-])cc1S(=O)(=O)N(C)C", "inhibition": "-11.4% (inactive)"}, {"smiles": "c1ccc(CN2CCC3(CCCc4ccccc43)CC2)cc1", "inhibition": "89% (active)"}, {"smiles": "CNCC[C@H](Oc1ccc(C(F)(F)F)cc1)c1ccccc1", "inhibition": "-14.3% (inactive)"}]}]}
